What all share (conditions): concentration: 1 μM,replicates: in singlicate; n = 1
Test [1] concerns T1, HASPIN.
T1 construct: gene GSG2

Test [2] concerns HCK.
The subject of test [3] is HIPK1.
Test [4] relates to HIPK2.
Test [5] concerns HIPK3.
The subject of test [6] is HIPK4.
Test [7] relates to HPK1.
Test [8] concerns HUNK.
For test [9], the system named is ICK.
For test [10], the system named is IGF1R.
Test [11] relates to T2, IKK-alpha.
T2 construct: gene CHUK

Test [12] has as its system T3, IKK-beta.
T3 construct: gene IKBKB

The subject of test [13] is T4, IKK-epsilon.
T4 construct: gene IKBKE

Test [14] deals with INSRR.
For test [15], the system named is INSR.
Test [16] concerns IRAK1.
Test [17] relates to IRAK3.
Test [18] relates to IRAK4.
The test system of test [19] is ITK.
The subject of test [20] is JAK1(JH1domain-catalytic).

The source of these data is PMC5540273 (PLoS ONE, 2017).
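Note: KINOMEscan kinase panel screen.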

Take `CCOC(=O)N1CCC(n2cnc(-c3ccc(F)cc3)c2-c2ccnc(N)n2)CC1` [SB-219952]: the “%Inh” value in [1] worked out at 0%; in test [2], 0%; in test [3], 37%; in test [4], 17%; in test [5], 15%; in test [6], 0%. Further, the “%Inh” value is 5% in test [7]; 0% in test [8]; 70% in test [9]; 0% in [10]; 0% in test [11]; 0% in test [12]. Moreover, the “%Inh” value in [13] was 0%; in [14], 0%; in [15] it was 0%; in test [16], 10%; in test [17], 19%; in test [18], 11%. Also, the “%Inh” value in [19] and in test [20] was 0% throughout.

Consider `Cl.Nc1n[nH]c2cc(-c3ccccn3)ccc12` [GSK2189892], for which the “%Inh” value in [1] amounted to 38%; in [2], 0%; in [3], 2%; in test [4], 0%; in [5], 5%; in test [6], 0%. For the same compound, the “%Inh” value came to 38% in test [7]; 0% in [8]; 0% in [9]; 5% in test [10]; 0% in test [11]; 0% in test [12]. Moreover, the “%Inh” value in test [13] was 24%; in test [14], 0%; in test [15], 0%; in test [16], 0%; in test [17], 6%; in test [18], 0%. Further, the results for the “%Inh” value in test [19] and in [20] were 4% and 10%, respectively.

Regarding `Cc1ccn2nc(-c3ccc(F)cc3)c(-c3ccncc3)c2c1.Cl` [GW457859], the “%Inh” value in test [1] was 32%; in [2] it was 10%; in test [3] it was 0%; in test [4] it was 0%; in test [5], 0%; in test [6] it was 0%. Also, the “%Inh” value was determined as 12% in test [7]; 52% in test [8]; 0% in [9]; 0% in [10]; 0% in test [11]; 0% in test [12]. Moreover, the “%Inh” value in [13] came to 16%; in test [14], 0%; in test [15], 0%; in test [16], 13%; in test [17], 0%; in [18], 0%. In addition, the “%Inh” value turned out to be 0% in test [19] and 16% in test [20].

On to `CCCC(=O)Nc1n[nH]c2ncccc12` [SB-601436], for which the “%Inh” value in [1] is on record as 29%; in test [2], 0%; in test [3] it was 20%; in [4], 0%; in test [5] it was 0%; in test [6], 0%. Further, the “%Inh” value in test [7] is on record as 6%; in test [8], 28%; in test [9] it was 7%; in test [10], 0%; in [11], 0%; in test [12] it was 0%. Moreover, the “%Inh” value in test [13], in test [14], in [15], in test [16], in test [17] and in test [18] was 0% each time. Also, the “%Inh” value in test [19] came to 0%; in test [20], 5%.

With `Cl.c1ccc(Oc2ccc(Nc3ccnc4cc(-c5ccc(CN6CCNCC6)o5)ccc34)cc2)nc1` [GW567142], the “%Inh” value in [1] came to 0%; in test [2], 84%; in test [3], 0%; in test [4] it was 0%; in test [5], 7%; in [6], 10%. The “%Inh” value in test [7] is 0%; in test [8], 1%; in [9], 0%; in test [10] it was 0%; in test [11], 0%; in test [12], 0%. The “%Inh” value in test [13] worked out at 42%; in test [14], 0%; in [15] it was 20%; in [16], 0%; in [17] it was 0%; in test [18], 5%. In addition, the results for the “%Inh” value in test [19] and in test [20] were 2% and 21%, respectively.

For `COc1cccc(CNC(=O)NC2CCN(c3ccnc(Nc4cc(OC)c(OC)c(OC)c4)n3)C2)c1` (stereo not shown) [GSK1379765], the “%Inh” value in test [1] was determined as 11%; in [2], 12%; in test [3], 0%; in [4] it was 34%; in test [5], 36%; in [6] it was 0%. The “%Inh” value in test [7] amounted to 38%; in test [8] it was 0%; in test [9], 13%; in test [10], 0%; in test [11], 21%; in [12] it was 24%. Also, the “%Inh” value was 36% in [13]; 96.4% in [14]; 0% in test [15]; 73% in [16]; 86% in test [17]; 27% in test [18]. Besides, the entries for the “%Inh” value in [19] and in test [20] were 20% and 13%, respectively.

Turning to `CS(=O)(=O)c1cccc(CNc2nc(Nc3ccc4c(c3)[C@@H]3C[C@@H]4CNC3=O)ncc2C(F)(F)F)c1`, the “%Inh” value is 0% in [1]; 0% in [2]; 60% in test [3]; 34% in test [4]; 7% in test [5]; 33% in test [6]. Also, the “%Inh” value in test [7] worked out at 86%; in [8] it was 0%; in [9], 0%; in test [10], 89%; in test [11], 5%; in test [12] it was 0%. Besides, the “%Inh” value was 87% in test [13]; 74% in test [14]; 94.5% in [15]; 39% in test [16]; 0% in test [17]; 0% in test [18]. Moreover, the figures for the “%Inh” value in test [19] and in test [20] were 49% and 93%, respectively.

Consider `FC(F)(F)c1cc(Br)cc(Nc2nccc(-c3cnn4ncccc34)n2)c1` [GW810578], for which the “%Inh” value was found to be 0% in [1]; 12% in test [2]; 99.1% in [3]; 99.4% in [4]; 97.9% in test [5]; 76% in [6]. The “%Inh” value in [7] was found to be 13%; in test [8], 0%; in test [9], 97.8%; in [10], 0%; in test [11], 13%; in [12] it was 9%. Besides, the “%Inh” value in [13] turned out to be 0%; in [14] it was 11%; in [15], 8%; in test [16], 92%; in [17], 58%; in [18] it was 0%. The entries for the “%Inh” value in test [19] and in [20] were 0% and 3%, respectively.

For the compound `O=C(Nc1ccc(Oc2ccc3nc(NC(=O)C4CC4)cn3n2)c(F)c1)c1cccn(-c2ccccc2)c1=O`, the “%Inh” value is reported as 0% in test [1]; 71% in test [2]; 40% in test [3]; 0% in test [4]; 0% in [5]; 20% in [6]. Also, the “%Inh” value in test [7] is given as 11%; in [8], 6%; in test [9], 0%; in test [10], 0%; in [11], 0%; in test [12], 0%. Besides, the “%Inh” value in test [13], in [14], in test [15], in test [16], in [17] and in test [18] was 0% in each case. In addition, the “%Inh” value was 1% in [19] and 8% in test [20].

Turning to `COc1cc2nccc(Nc3ccc(Oc4ccccc4)cc3)c2cc1OC.Cl` [GI261656], the “%Inh” value in test [1] is 29%; in [2], 97.6%; in test [3] it was 0%; in test [4], 0%; in test [5], 11%; in test [6] it was 0%. Also, the “%Inh” value came to 2% in test [7]; 9% in [8]; 0% in [9]; 0% in test [10]; 0% in [11]; 0% in test [12]. Further, the “%Inh” value in test [13] came to 35%; in test [14] it was 0%; in [15] it was 0%; in test [16], 0%; in test [17], 0%; in test [18] it was 0%. Also, the “%Inh” value in test [19] was found to be 0%; in test [20] it was 8%.

Regarding `CCN1CCN(CCCC(=O)Nc2n[nH]c3nc(-c4ccc(O)cc4)c(Br)cc23)CC1` [SB-731579], the “%Inh” value in [1] is listed as 0%; in test [2], 0%; in test [3], 75%; in test [4] it was 57%; in test [5] it was 0%; in [6], 0%. Besides, the “%Inh” value in test [7] stood at 8%; in test [8], 0%; in [9] it was 93.3%; in test [10], 0%; in test [11] it was 0%; in test [12], 0%. Also, the “%Inh” value in test [13], in test [14], in test [15], in test [16], in test [17] and in test [18] was 0% each time. Moreover, the results for the “%Inh” value in test [19] and in test [20] were 98.8% and 23%, respectively.
